Results from PubChem BioAssay AID1159580 (chemical genetic matrix, 2015).
Values joined by “and” are separate entries in the source; they are usually repeats but may differ in a detail not shown here. Equal values may be shown once. In all, about 5,500 compounds went through this assay and about 2,000 (36%) were called active. Inconclusive results (about 18%) are left out. Cut-off read from the data, not from the text of the source: active = normalized growth mostly below about 0.91 (no sharp cut-off); inconclusive = no clear call, values can overlap the other calls; inactive = mostly above about 0.92. Some of the results follow.

Assay: chemical genetic growth profiling, strain panel (AID 1159580);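 note: tested at 20 µM; growth read once vehicle control cultures reached saturation at 30 °C; 1 = growth at the plate median or of vehicle wells; lower values mean less growth of the strain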
Details: S. cerevisiae deletion strains, growth OD

Measured: normalized growth

Oc1c(Cl)cc(Cl)c2cccnc12
active: locus YAL013W, strain DEP1, stronger effect = lower value 0.0554 | locus YAL021C, strain ccr4, stronger effect = lower value 0.0642 | locus YAL026C, strain drs2, stronger effect = lower value 0.0607 | locus YAL030W, strain snc1, stronger effect = lower value 0.0606 | locus YBL061C, strain skt5, stronger effect = lower value 0.0718 | locus YBR009C, strain hhf1, stronger effect = lower value 0.0665 | locus YBR021W, strain FUR4, stronger effect = lower value 0.0914 | locus YBR023C, strain chs3, stronger effect = lower value 0.0713 | locus YBR171W, strain sec66, stronger effect = lower value 0.083 | locus YBR229C, strain ROT2, stronger effect = lower value 0.0477 | locus YBR231C, strain swc5, stronger effect = lower value 0.0819 | locus YBR279W, strain paf1, stronger effect = lower value 0.064 | locus YCL011C, strain gbp2, stronger effect = lower value 0.0637 | locus YCL016C, strain dcc1, stronger effect = lower value 0.0656 | locus YCL029C, strain bik1, stronger effect = lower value 0.0628 | locus YCL061C, strain MRC1, stronger effect = lower value 0.0645 | locus YCL069W, strain vba3, stronger effect = lower value 0.0656 | locus YCR088W, strain abp1, stronger effect = lower value 0.0623 | locus YDL005C, strain med2, stronger effect = lower value 0.0757 | locus YDL035C, strain GPR1, stronger effect = lower value 0.0525 | locus YDL040C, strain nat1, stronger effect = lower value 0.0611 | locus YDL074C, strain BRE1, stronger effect = lower value 0.0827 | locus YDL101C, strain DUN1, stronger effect = lower value 0.0602 | locus YDL134C, strain PPH21, stronger effect = lower value 0.0491 | locus YDL185W, strain tfp1, stronger effect = lower value 0.0641 | locus YDL192W, strain arf1, stronger effect = lower value 0.0659 | locus YDR001C, strain nth1, stronger effect = lower value 0.0589 | locus YDR069C, strain doa4, stronger effect = lower value 0.0663 | locus YDR101C, strain arx1, stronger effect = lower value 0.0587 | locus YDR137W, strain rgp1, stronger effect = lower value 0.113 | locus YDR150W, strain NUM1, stronger effect = lower value 0.0572 | locus YDR159W, strain sac3, stronger effect = lower value 0.0885 | locus YDR162C, strain NBP2, stronger effect = lower value 0.0476 | locus YDR195W, strain ref2 0.117 | locus YDR297W, strain sur2, stronger effect = lower value 0.067 | locus YDR318W, strain mcm21, stronger effect = lower value 0.0673 | locus YDR334W, strain swr1, stronger effect = lower value 0.0629 | locus YDR335W, strain msn5, stronger effect = lower value 0.0654 | locus YDR388W, stronger effect = lower value 0.0609 | locus YDR392W, strain spt3, stronger effect = lower value 0.0726 | locus YDR502C, strain sam2, stronger effect = lower value 0.0656 | locus YEL003W, strain gim4, stronger effect = lower value 0.0637 | locus YEL037C, strain rad23, stronger effect = lower value 0.0639 | locus YEL061C, strain CIN8 (second series), stronger effect = lower value 0.0636 | locus YEL061C, strain CIN8, stronger effect = lower value 0.0482 | locus YER015W, strain faa2, stronger effect = lower value 0.0692 | locus YER016W, strain bim1, stronger effect = lower value 0.0695 | locus YER110C, stronger effect = lower value 0.08 | locus YER111C, strain swi4, stronger effect = lower value 0.0742 | locus YER155C, strain BEM2 (second series), stronger effect = lower value 0.0894 | locus YER155C, strain BEM2, stronger effect = lower value 0.0642 | locus YER167W, strain BCK2, stronger effect = lower value 0.0516 | locus YFR010W, strain ubp6, stronger effect = lower value 0.0659 | locus YGL078C, strain dbp3, stronger effect = lower value 0.0639 | locus YGL086W, strain mad1, stronger effect = lower value 0.0594 | locus YGL167C, strain pmr1, stronger effect = lower value 0.0827 | locus YGL173C, strain kem1, stronger effect = lower value 0.076 | locus YGL227W, strain vid30, stronger effect = lower value 0.0665 | locus YGL240W, strain doc1, stronger effect = lower value 0.0841 | locus YGL248W, strain PDE1, stronger effect = lower value 0.0454 | locus YGL253W, strain hxk2, stronger effect = lower value 0.0551 | locus YGR078C, strain PAC10, stronger effect = lower value 0.0521 | locus YGR135W, strain pre9, stronger effect = lower value 0.0748 | locus YGR229C, strain SMI1, stronger effect = lower value 0.0589 | locus YGR252W, strain gcn5, stronger effect = lower value 0.158 | locus YHR013C, strain ard1, stronger effect = lower value 0.111 | locus YHR027C, strain rpn1, stronger effect = lower value 0.0681 | locus YHR030C, strain SLT2, stronger effect = lower value 0.0506 and 0.116 | locus YHR079C, strain IRE1 (second series), stronger effect = lower value 0.0598 | locus YHR079C, strain IRE1, stronger effect = lower value 0.119 | locus YHR094C, strain hxt1, stronger effect = lower value 0.0629 | locus YHR129C, strain ARP1, stronger effect = lower value 0.0524 | locus YHR142W, strain chs7, stronger effect = lower value 0.0684 | locus YHR200W, strain rpn10, stronger effect = lower value 0.066 | locus YIL066C, strain RNR3, stronger effect = lower value 0.0479 | locus YIL073C, strain SPO22, stronger effect = lower value 0.128 | locus YIL125W, strain kgd1, stronger effect = lower value 0.0656 | locus YIR030C, strain dcg1, stronger effect = lower value 0.0607 | locus YJL092W, strain hpr5, stronger effect = lower value 0.0625 | locus YJL095W, strain BCK1 (second series), stronger effect = lower value 0.0621 | locus YJL095W, strain BCK1, stronger effect = lower value 0.0584 and 0.118 | locus YJL115W, strain asf1, stronger effect = lower value 0.0757 | locus YJL129C, strain trk1, stronger effect = lower value 0.089 | locus YJL134W, strain LCB3, stronger effect = lower value 0.0493 | locus YJL154C, strain vps35, stronger effect = lower value 0.0617 | locus YJL164C, strain tpk1, stronger effect = lower value 0.062 | locus YJL166W, strain qcr8, stronger effect = lower value 0.0623 | locus YJL168C, strain set2, stronger effect = lower value 0.0626 | locus YJL187C, strain SWE1 (second series), stronger effect = lower value 0.0481 | locus YJL187C, strain SWE1, stronger effect = lower value 0.0669 | locus YJR043C, strain POL32, stronger effect = lower value 0.0614
